The full data set covers some 7,900 targets. This sample favours those with a hit. About 0.6% of all pairs of compound and target were hits.
Columns and labels:
Experiment in all cases: log2 fold change, soluble protein after heating vs DMSO (PISA); higher = thermal stabilisation; K562 cells, 10 uM, 30 min; active = over 0.2 and 3.5 SD of the protein, either way, in both replicates (recomputed)
erlotinib = compound: C#Cc1cccc(Nc2ncnc3cc(OCCOC)c(OCCOC)cc23)c1 [erlotinib]
Method in brief: (§1)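 K562 cells at 2×10^6 cells/mL were exposed to 10 μM compound for 30 min, then aliquots were heated for 3 min across 48°C-58°C, pooled, and extracted in PBS containing 0.5% NP-40 at 4°C. The supernatant after 21,000xg for 90 min was taken as soluble protein and measured by TMTpro 16plex LC-MS/MS with channel sums equalised. Thermal stability is reported relative to control samples, with values from duplicates. Fold changes are given on a log2 scale.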

[1] = compound: C/C(=N\NC(=O)C1=CC(=CC=C1)S(=O)(=O)N2CCOCC2)/C3=C(C=CC(=C3)Cl)O
Method in brief: as §1

[2] = compound: C1=CC(=C(C=C1Cl)C2=NC3=NC=CN=C3C(=N2)NC4=CC=NC=C4)F
Method in brief: as §1

[3] = compound: C1=CC(=CC=C1C2=NC3=C(N2)C=C(C=C3)C(=O)N)OC4=CC=C(C=C4)Cl
Method in brief: as §1

[4] = compound: C1=CC2=C(C=CC(=C2)/C=C\3/C(=O)NC(=NCC4=CC=CS4)S3)N=C1
Method in brief: as §1

[5] = compound: C1=CC2=NC=CN=C2C=C1/C=C/3\C(=O)NC(=O)S3
Method in brief: as §1

[6] = compound: C1=CC=C(C=C1)C2=NC(=C(N2)C3=CC=NC=C3)C4=CC(=C(C=C4)Cl)O
Method in brief: as §1

[7] = compound: C1=CC=C2C(=C1)C3=NNC4=CC=CC(=C43)C2=O
Method in brief: as §1

[8] = compound: C1CCN(C1)C(=O)NC2=CC=CC(=C2)NC3=NC=C(C(=N3)NCCC4=CN=CN4)Br
Method in brief: as §1

[9] = compound: C1CN(CCC1(CC2=CC=C(C=C2)Cl)N)C3=NC=NC4=C3C=CN4
Method in brief: as §1

IRAK-1-4 Inhibitor I = compound: C1COCCN1CCN2C3=CC=CC=C3N=C2NC(=O)C4=CC(=CC=C4)[N+](=O)[O-] [IRAK-1-4 Inhibitor I]
Method in brief: as §1

ibrutinib = compound: C=CC(=O)N1CCC[C@@H](n2nc(-c3ccc(Oc4ccccc4)cc3)c3c(N)ncnc32)C1 [ibrutinib]
Method in brief: as §1

[10] = compound: CC(=O)c1cnc2ccc(-c3cc(Cl)c(O)c(Cl)c3)nc2c1N[C@H]1CC[C@H](CN(C)C)CC1
Method in brief: as §1

ralimetinib = compound: CC(C)(C)Cn1c(N)nc2ccc(-c3[nH]c(C(C)(C)C)nc3-c3ccc(F)cc3)nc21 [ralimetinib]
Method in brief: as §1

[11] = compound: CC(C)(O)CC(=O)NCCn1ccc2ncnc(Nc3ccc(Oc4cccc(C(F)(F)F)c4)c(Cl)c3)c21
Method in brief: as §1

[12] = compound: CC(C)C1=C2N=C(C=C(N2N=C1)NCC3=CC=CC=C3)NCCCCCCN
Method in brief: as §1

[13] = compound: CC(C)C[C@@H](C=O)NC(=O)[C@H](CC(C)C)NC(=O)[C@H](CC(C)C)NC(=O)OCc1ccccc1
Method in brief: as §1

pinometostat = compound: CC(C)N(C[C@H]1O[C@@H](n2cnc3c(N)ncnc32)[C@H](O)[C@@H]1O)[C@H]1C[C@@H](CCc2nc3cc(C(C)(C)C)ccc3[nH]2)C1 [pinometostat]
Method in brief: as §1

[14] = compound: CC1=C(C(CC(=O)N1)C2=CC=C(C=C2)C(F)(F)F)C(=O)NC3=C(C=C4C(=C3)C=NN4)F
Method in brief: as §1

[15] = compound: CC1=C(C2=C(C=C1)C(=O)C3=CC=CC=C3N2CCCN)C
Method in brief: as §1

Measured: log2 fold change

TBCD (UniProt Q9BTW9)
inactive: erlotinib 0.022 | [1] 0.06 | [2] 0.059 | [3] 0.022 | [4] 0.069 | [5] 0.029 | [6] -0.025 | [7] -0.01 | [8] -0.016 | [9] -0.021 | IRAK-1-4 Inhibitor I 0.019 | ibrutinib -0.019 | [10] -0.004 | ralimetinib 0.01 | [11] -0.034 | [12] -0.083 | [13] 0.01 | pinometostat -0.061 | [14] 0.068 | [15] -0.086

SNX2 (UniProt O60749)
inactive: erlotinib 0.043 | [1] 0.075 | [2] 0.002 | [3] 0.041 | [4] 0.067 | [5] -0.059 | [6] -0.057 | [7] -0.049 | [8] 0.006 | [9] -0.013 | IRAK-1-4 Inhibitor I 0.058 | ibrutinib 0.043 | [10] -0.135 | ralimetinib -0.014 | [11] -0.154 | [12] -0.189 | [13] 0.079 | pinometostat 0.016 | [14] 0.019 | [15] 0.03

SRSF7 (UniProt Q16629)
Sequence of UniProt Q16629 (Q16629 whole entry, looked up): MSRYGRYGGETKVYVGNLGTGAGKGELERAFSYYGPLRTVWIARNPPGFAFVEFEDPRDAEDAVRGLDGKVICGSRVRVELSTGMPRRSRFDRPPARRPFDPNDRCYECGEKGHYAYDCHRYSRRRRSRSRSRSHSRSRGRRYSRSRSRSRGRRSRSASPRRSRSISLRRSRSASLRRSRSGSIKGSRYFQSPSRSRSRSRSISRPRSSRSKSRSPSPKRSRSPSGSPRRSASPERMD
inactive: erlotinib 0.083 | [1] -0.043 | [2] -0.292 | [3] 0.063 | [4] -0.154 | [5] -0.032 | [6] -0.135 | [7] -0.037 | [8] 0.084 | [9] -0.063 | IRAK-1-4 Inhibitor I -0.112 | ibrutinib 0.128 | [10] -0.288 | ralimetinib 0.098 | [11] 0.24 | [12] 0.032 | [13] 0.084 | pinometostat 0.128 | [14] 0.053 | [15] -0.266

SUMO1 (UniProt P63165)
Sequence of UniProt P63165 (P63165 whole entry, looked up): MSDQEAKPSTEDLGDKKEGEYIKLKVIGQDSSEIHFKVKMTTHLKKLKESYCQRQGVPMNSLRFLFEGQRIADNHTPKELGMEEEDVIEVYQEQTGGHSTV
inactive: erlotinib -0.126 | [1] 0.167 | [2] 0.006 | [3] -0.06 | [4] 0.182 | [5] 0.043 | [6] 0.045 | [7] -0.06 | [8] 0.211 | [9] 0.033 | IRAK-1-4 Inhibitor I -0.079 | ibrutinib -0.007 | [10] -0.077 | ralimetinib 0.053 | [11] 0.139 | [12] -0.065 | [13] 0.01 | pinometostat 0.022 | [14] 0.042 | [15] -0.125

SMPD4 isoform 4 (UniProt Q9NXE4)
Sequence of UniProt Q9NXE4 (Q9NXE4 whole entry, looked up): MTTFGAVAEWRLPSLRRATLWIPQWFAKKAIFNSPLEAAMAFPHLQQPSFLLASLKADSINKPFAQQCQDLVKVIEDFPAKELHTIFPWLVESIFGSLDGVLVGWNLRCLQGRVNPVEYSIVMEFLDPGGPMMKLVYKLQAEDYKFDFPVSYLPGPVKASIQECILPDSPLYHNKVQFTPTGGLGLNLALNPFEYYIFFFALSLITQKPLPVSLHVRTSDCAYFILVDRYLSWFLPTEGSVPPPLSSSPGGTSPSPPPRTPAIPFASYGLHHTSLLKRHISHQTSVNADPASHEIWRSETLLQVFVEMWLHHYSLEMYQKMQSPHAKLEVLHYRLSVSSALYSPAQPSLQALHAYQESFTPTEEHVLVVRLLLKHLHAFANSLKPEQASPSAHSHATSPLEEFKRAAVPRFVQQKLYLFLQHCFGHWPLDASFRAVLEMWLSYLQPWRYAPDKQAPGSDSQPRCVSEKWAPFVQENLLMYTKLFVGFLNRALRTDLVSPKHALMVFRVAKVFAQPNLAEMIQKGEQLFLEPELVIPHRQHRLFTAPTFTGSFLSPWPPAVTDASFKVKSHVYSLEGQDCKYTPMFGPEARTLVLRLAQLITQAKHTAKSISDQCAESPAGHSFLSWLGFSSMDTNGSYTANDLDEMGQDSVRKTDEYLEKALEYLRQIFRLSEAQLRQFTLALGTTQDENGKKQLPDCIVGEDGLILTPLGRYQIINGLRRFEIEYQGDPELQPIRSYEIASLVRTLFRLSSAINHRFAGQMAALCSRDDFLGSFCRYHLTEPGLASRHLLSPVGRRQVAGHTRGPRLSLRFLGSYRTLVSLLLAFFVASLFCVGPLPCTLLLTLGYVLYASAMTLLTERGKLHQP
inactive: erlotinib 0.073 | [1] 0.064 | [2] -0.034 | [3] 0.005 | [4] 0.098 | [5] 0.158 | [6] -0.021 | [7] -0.076 | [8] 0.023 | [9] -0.011 | IRAK-1-4 Inhibitor I -0.034 | ibrutinib -0.044 | [10] 0.12 | ralimetinib -0.072 | [11] -0.095 | [13] 0.005 | pinometostat -0.002 | [14] -0.019 | [15] 0.038
active: [12] -0.279

SLC27A2 (UniProt O14975)
Sequence of UniProt O14975 (O14975 whole entry, looked up): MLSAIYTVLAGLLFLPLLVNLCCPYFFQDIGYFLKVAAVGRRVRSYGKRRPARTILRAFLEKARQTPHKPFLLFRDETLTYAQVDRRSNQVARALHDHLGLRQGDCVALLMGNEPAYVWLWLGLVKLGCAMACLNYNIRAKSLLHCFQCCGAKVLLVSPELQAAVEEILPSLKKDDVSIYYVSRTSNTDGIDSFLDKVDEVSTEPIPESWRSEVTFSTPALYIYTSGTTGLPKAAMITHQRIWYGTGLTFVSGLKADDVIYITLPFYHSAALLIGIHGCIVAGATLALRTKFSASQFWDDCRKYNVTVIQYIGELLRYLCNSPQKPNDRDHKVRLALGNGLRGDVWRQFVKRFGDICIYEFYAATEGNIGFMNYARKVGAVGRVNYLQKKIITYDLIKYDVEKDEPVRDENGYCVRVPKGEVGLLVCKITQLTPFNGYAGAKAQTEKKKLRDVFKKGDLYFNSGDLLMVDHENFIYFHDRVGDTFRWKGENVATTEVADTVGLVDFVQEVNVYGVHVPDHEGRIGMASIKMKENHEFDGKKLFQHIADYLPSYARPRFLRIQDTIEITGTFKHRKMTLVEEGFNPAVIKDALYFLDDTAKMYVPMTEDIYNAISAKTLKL
active: [11] 0.366
inactive: erlotinib 0 | [1] 0.057 | [2] 0.054 | [3] 0.032 | [4] 0.101 | [5] 0.005 | [6] 0.108 | [7] 0.018 | [8] -0.001 | [9] 0.035 | IRAK-1-4 Inhibitor I -0.039 | ibrutinib 0.144 | [10] -0.125 | ralimetinib 0.013 | [12] 0.015 | [13] 0.055 | pinometostat 0.01 | [14] -0.045 | [15] 0.03

SP1 (UniProt P08047)
Sequence of UniProt P08047 (P08047 whole entry, looked up): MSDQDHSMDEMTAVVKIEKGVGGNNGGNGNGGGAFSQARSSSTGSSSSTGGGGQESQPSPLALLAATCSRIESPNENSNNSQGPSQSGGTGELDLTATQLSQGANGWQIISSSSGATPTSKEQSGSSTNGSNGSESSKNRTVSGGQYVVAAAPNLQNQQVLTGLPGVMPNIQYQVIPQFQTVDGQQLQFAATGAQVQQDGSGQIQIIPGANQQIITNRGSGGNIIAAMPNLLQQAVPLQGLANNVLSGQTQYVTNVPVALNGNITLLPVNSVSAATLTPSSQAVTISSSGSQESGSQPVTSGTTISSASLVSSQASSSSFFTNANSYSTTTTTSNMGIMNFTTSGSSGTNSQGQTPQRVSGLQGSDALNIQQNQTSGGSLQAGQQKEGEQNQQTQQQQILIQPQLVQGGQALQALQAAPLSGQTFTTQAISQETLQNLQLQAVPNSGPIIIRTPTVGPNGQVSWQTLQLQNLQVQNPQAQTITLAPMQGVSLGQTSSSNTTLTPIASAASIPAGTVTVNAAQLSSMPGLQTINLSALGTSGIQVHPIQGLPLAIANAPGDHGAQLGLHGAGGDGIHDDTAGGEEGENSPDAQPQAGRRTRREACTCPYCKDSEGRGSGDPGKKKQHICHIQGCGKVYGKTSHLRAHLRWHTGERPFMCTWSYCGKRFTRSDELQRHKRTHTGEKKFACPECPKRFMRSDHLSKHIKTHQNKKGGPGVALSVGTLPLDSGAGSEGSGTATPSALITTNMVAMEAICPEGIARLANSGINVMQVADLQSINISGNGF
inactive: erlotinib -0.055 | [1] -0.03 | [2] -0.046 | [3] 0.043 | [4] 0.006 | [5] 0.01 | [6] 0.001 | [7] -0.031 | [8] 0.047 | [9] -0.019 | IRAK-1-4 Inhibitor I 0.013 | ibrutinib 0.024 | [10] 0.029 | ralimetinib -0.049 | [11] -0.031 | [12] -0.05 | [13] 0.064 | pinometostat 0.04 | [14] 0.043
active: [15] -0.312

TECR (UniProt Q9NZ01)
Sequence of UniProt Q9NZ01 (Q9NZ01 whole entry, looked up): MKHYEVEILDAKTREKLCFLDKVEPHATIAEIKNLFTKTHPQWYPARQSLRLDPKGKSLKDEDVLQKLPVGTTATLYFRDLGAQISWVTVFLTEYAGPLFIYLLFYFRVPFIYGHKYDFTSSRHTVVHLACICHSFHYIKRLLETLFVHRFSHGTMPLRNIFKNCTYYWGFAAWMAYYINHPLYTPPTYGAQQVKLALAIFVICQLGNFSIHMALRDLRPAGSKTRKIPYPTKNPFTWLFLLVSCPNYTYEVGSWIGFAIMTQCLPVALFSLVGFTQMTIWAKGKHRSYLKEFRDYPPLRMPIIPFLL
active: [12] -0.458
inactive: erlotinib -0.02 | [1] 0.042 | [2] 0.036 | [3] -0.059 | [4] 0.018 | [5] 0.024 | [6] 0.067 | [7] -0.059 | [8] 0.072 | [9] 0.045 | IRAK-1-4 Inhibitor I 0.04 | ibrutinib -0.059 | [10] 0 | ralimetinib -0.061 | [11] -0.107 | [13] 0.009 | pinometostat 0.024 | [14] 0.012 | [15] 0.036

SMARCAD1 isoform 2 (UniProt Q9H4L7)
inactive: erlotinib 0.089 | [1] 0.052 | [2] 0.071 | [3] 0.007 | [4] 0.05 | [5] -0.026 | [6] 0.025 | [7] 0.022 | [8] -0.02 | [9] -0.052 | IRAK-1-4 Inhibitor I -0.031 | ibrutinib -0.016 | [10] 0.014 | ralimetinib -0.009 | [11] -0.201 | [12] -0.2 | [13] 0.029 | pinometostat -0.003 | [14] -0.007 | [15] 0.144

SSX2 (UniProt Q16385)
Sequence of UniProt Q16385 (Q16385 whole entry, looked up): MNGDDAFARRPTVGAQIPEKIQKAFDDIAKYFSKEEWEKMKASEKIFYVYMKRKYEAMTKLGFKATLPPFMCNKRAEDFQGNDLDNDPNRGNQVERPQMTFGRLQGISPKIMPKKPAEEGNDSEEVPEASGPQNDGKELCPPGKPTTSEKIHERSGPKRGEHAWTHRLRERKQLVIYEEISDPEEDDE
inactive: erlotinib -0.068 | [1] -0.078 | [2] -0.023 | [3] 0.038 | [4] 0.175 | [5] 0.044 | [6] -0.032 | [7] -0.035 | [8] -0.022 | [9] -0.004 | IRAK-1-4 Inhibitor I -0.038 | ibrutinib -0.004 | [10] -0.006 | ralimetinib -0.03 | [11] 0.022 | [12] -0.044 | [13] 0.123 | pinometostat -0.065 | [14] 0.021
active: [15] -1.33

STARD3 (UniProt Q14849)
Sequence of UniProt Q14849 (Q14849 whole entry, looked up): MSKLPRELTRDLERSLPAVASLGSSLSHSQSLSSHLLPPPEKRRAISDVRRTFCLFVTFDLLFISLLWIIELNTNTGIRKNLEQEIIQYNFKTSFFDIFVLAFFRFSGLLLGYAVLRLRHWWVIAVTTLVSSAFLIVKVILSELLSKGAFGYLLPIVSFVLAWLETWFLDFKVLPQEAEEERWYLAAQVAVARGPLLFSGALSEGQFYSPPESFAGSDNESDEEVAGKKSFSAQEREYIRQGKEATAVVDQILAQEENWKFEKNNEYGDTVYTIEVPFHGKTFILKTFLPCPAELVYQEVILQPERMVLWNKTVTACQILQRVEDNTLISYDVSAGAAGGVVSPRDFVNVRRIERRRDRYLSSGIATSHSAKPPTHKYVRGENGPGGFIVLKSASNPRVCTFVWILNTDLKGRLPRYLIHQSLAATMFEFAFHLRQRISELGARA
inactive: erlotinib -0.073 | [1] 0.133 | [2] -0.05 | [3] 0.022 | [4] -0.095 | [5] 0.058 | [6] -0.028 | [7] 0.197 | [8] 0.059 | [9] 0.04 | IRAK-1-4 Inhibitor I -0.075 | ibrutinib 0.23 | [10] -0.033 | ralimetinib 0.033 | [11] -0.075 | [13] 0.122 | pinometostat 0 | [14] 0.222 | [15] -0.044
active: [12] -0.429

SNW1 (UniProt Q13573)
Sequence of UniProt Q13573 (Q13573 whole entry, looked up): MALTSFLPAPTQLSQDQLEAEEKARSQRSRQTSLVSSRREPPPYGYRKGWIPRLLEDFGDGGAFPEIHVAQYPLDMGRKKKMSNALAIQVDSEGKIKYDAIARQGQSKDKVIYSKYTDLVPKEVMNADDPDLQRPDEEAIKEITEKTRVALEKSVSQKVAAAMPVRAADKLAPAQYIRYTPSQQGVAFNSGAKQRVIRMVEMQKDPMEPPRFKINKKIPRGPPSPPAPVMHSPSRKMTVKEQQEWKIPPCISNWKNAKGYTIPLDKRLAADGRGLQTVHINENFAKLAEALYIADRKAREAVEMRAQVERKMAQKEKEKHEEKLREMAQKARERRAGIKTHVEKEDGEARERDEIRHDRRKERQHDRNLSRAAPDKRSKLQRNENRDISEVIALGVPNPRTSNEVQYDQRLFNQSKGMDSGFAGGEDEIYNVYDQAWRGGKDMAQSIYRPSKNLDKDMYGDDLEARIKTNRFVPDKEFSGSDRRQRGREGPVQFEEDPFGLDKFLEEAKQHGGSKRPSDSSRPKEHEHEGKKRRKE
active: [15] 0.23
inactive: erlotinib -0.047 | [1] -0.028 | [2] -0.029 | [3] 0.036 | [4] -0.015 | [5] 0.045 | [6] -0.051 | [7] -0.001 | [8] 0.001 | [9] 0.002 | IRAK-1-4 Inhibitor I 0.004 | ibrutinib 0.024 | [10] 0.197 | ralimetinib 0.021 | [11] 0.024 | [12] 0.149 | [13] 0.075 | pinometostat -0.008 | [14] -0.015

THYN1 (UniProt Q9P016)
Sequence of UniProt Q9P016 (Q9P016 whole entry, looked up): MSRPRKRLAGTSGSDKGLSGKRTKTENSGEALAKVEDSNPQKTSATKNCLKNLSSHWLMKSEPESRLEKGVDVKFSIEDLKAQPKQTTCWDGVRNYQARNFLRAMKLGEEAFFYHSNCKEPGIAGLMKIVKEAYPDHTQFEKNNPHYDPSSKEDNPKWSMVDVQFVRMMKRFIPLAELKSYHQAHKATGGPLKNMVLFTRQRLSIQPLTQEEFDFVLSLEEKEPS
inactive: erlotinib -0.061 | [1] 0.007 | [2] -0.041 | [3] 0.125 | [4] 0 | [5] 0.006 | [6] -0.032 | [7] 0.145 | [8] -0.002 | [9] -0.037 | IRAK-1-4 Inhibitor I -0.032 | ibrutinib -0.028 | [10] 0.039 | ralimetinib -0.01 | [11] 0.036 | [12] -0.046 | [13] 0.025 | pinometostat 0.004 | [14] -0.033
active: [15] 0.331

TFB2M (UniProt Q9H5Q4)
Sequence of UniProt Q9H5Q4 (Q9H5Q4 whole entry, looked up): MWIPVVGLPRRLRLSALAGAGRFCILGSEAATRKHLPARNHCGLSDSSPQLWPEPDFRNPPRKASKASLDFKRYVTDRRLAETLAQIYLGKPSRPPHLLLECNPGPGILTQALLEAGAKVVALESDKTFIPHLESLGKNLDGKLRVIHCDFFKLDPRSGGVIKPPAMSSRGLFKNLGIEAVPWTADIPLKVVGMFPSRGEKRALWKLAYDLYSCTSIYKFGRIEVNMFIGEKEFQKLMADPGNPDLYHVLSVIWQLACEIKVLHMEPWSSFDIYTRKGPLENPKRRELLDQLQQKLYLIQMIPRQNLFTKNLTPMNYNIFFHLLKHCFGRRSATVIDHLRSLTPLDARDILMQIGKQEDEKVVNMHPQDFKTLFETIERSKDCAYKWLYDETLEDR
inactive: erlotinib 0.007 | [1] 0.094 | [2] 0.037 | [3] -0.043 | [4] 0.016 | [5] 0.019 | [6] -0.022 | [7] -0.019 | [8] 0.002 | [9] 0.007 | IRAK-1-4 Inhibitor I 0.037 | ibrutinib -0.029 | [10] -0.013 | ralimetinib -0.085 | [11] -0.136 | [12] -0.08 | [13] 0.02 | pinometostat 0.012 | [14] -0.03 | [15] 0.005

SLC4A2 (UniProt P04920)
inactive: erlotinib 0.015 | [1] 0.073 | [2] -0.062 | [3] 0.047 | [4] 0.076 | [5] 0.047 | [6] 0.043 | [7] -0.026 | [8] -0.023 | [9] 0.002 | IRAK-1-4 Inhibitor I 0.022 | ibrutinib -0.024 | [10] -0.015 | ralimetinib 0.003 | [11] -0.07 | [12] -0.165 | [13] 0.143 | pinometostat 0.054 | [14] 0.042 | [15] 0.01

SUCLA2 (UniProt Q9P2R7)
inactive: erlotinib 0.024 | [1] 0.016 | [2] 0.072 | [3] -0.031 | [4] 0.049 | [5] -0.018 | [6] 0.037 | [7] -0.019 | [8] 0.004 | [9] -0.01 | IRAK-1-4 Inhibitor I 0.02 | ibrutinib -0.045 | [10] 0.014 | ralimetinib -0.021 | [11] -0.151 | [12] -0.107 | [13] -0.033 | pinometostat -0.034 | [14] -0.021 | [15] 0.022

From the supplement of paper PMC10849652
